The results in this text go back to ChEMBL document CHEMBL3433997, “St. Jude Leishmania screening dataset” (2016).

The structures appear in SMILES notation.

In one experiment the target is Solute carrier family 2, facilitated glucose transporter member 1 (Homo sapiens) (UniProt P11166). The experiment is described as follows: ST_JUDE_LEISH: Cytotoxicity at 2uM final concentration against transgenic Leishmania Mexicana promastigotes LmGLUT1 that are glucose transport deficient and complemented with the human glucose transporter GLUT1. Activity is measured by DNA content using SYBR green in vitro. Format: functional.
Sequence of Solute carrier family 2, facilitated glucose transporter member 1 (Homo sapiens) (P11166 whole entry): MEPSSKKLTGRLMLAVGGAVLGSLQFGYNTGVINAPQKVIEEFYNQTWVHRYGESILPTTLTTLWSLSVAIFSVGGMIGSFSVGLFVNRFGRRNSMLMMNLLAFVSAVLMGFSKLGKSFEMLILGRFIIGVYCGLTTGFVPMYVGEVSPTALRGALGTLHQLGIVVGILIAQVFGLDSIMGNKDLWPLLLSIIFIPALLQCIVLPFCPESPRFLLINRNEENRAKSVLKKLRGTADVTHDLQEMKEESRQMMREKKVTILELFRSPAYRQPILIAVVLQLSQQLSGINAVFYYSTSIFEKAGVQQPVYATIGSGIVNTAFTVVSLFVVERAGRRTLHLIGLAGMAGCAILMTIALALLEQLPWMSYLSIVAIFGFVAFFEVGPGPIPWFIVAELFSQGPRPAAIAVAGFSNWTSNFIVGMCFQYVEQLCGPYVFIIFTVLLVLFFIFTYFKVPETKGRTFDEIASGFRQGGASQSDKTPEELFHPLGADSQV
In the case of `COc1ccc(C(=O)N2CCC3(CC2)C(=O)N(CC(=O)NCC2CCCCC2)CN3c2ccccc2)cc1`, the inhibition (usually the change of the read-out against control, counted positive when it falls) stood at 3.99%.

In the case of `O=C(NCc1cccs1)[C@H](Cc1ccccc1)Nc1ccnc(NCCc2ccccc2)n1`, the inhibition was -0.12%.

For the compound `CN1CCC(N2CCN(C(=O)c3cccc(-c4cccc(-c5nc6ccccc6[nH]5)c4)c3)CC2)CC1`, the inhibition is 0.86%.

With `CCN(CCCN1CCCCC1)c1cc(C)nc(Nc2cc(Br)ccc2C)n1`, the inhibition is -1.93%.

In the case of `CCN1CCN(Cc2ccc(-c3ccc(NS(=O)(=O)c4cccc5cccnc45)cc3)cc2)CC1`, the inhibition came out at 20.6%.

On to `COc1ccc(NC(=O)c2ccc(-c3nc(-c4cccc(C(F)(F)F)c4)cs3)cc2)cc1N1CCN(C)CC1`, for which the inhibition amounted to 0.87%.

On to `O=C1OC(c2ccccc2)(c2ccccn2)CN1C1CCN(Cc2cccn2-c2ccc(Cl)cc2)CC1` (stereo not given), for which the inhibition was found to be 2.2%.

On to `CC(=O)N1CCC(C(=O)Nc2ccc(-c3cccc(-c4nc5cccc(C)c5[nH]4)c3)cc2)CC1`, for which the inhibition turned out to be 2.37%.

`O=C(C=Cc1ccc(Cl)c(Cl)c1)NCCCCCN1CCC(CCCNS(=O)(=O)c2ccc(Br)cc2)CC1`: the inhibition stood at 3.69%.

Turning to `CCOC(=O)/C(=N\OC(C(=O)OC(C)(C)C)c1ccccc1)c1csc(NC(c2ccccc2)(c2ccccc2)c2ccccc2)n1` (stereo not given), the inhibition turned out to be 0.73%.

As for `CCCN(Cc1nnc(-c2cccs2)o1)C(=O)CSc1nnnn1-c1ccc(C)c(C)c1`, the inhibition came out at 12.1%.

As to `Cc1onc(-c2ccccc2)c1-c1nc(NCCC(c2ccccc2)c2ccccc2)no1`, the inhibition was 9.17%.

On to `COc1cccc2cc(C(=O)N[C@@H](CC(C)C)C(=O)N[C@H](/C=N/NC(=O)OC(C)(C)C)CC(=O)OC(C)(C)C)oc12`, for which the inhibition came to 4.66%.

In the case of `CN(C)CCN(C)Cc1ccc(-c2ccc3c(Nc4ccc(F)cc4Cl)ccnc3c2)o1`, the inhibition was determined as 1.3%.

Regarding `CCCC(C)N(Cc1ccc(C(C)(C)C)cc1)C(=O)c1cccc(C#N)c1` (stereo not given), the inhibition is -1.28%.

Turning to `CC(=O)NC1=NC(C)(C)N(OCc2ccc(Cl)c(Cl)c2)C(NC(C)=O)=N1`, the inhibition was -0.21%.

Turning to `O=C(NCCCCN1CCC(c2ccc3c(c2OCCCO)CCCC3)CC1)c1ccc(-c2ccc(C(F)(F)F)cc2)cc1`, the inhibition is 1.13%.

On to `CN1CCCN(Cc2cccc(-c3ccc(NC(=O)c4cccc(C#N)c4)cc3)c2)CC1`, for which the inhibition was determined as 28.9%.

Regarding `O=C(Nc1nc(-c2ccccn2)cc2ccccc12)c1cccc(Cl)c1`, the inhibition is 10.1%.

Take `Cc1ccc(O)cc1Nc1ccnc2cc(-c3ccccn3)ccc12`: the inhibition came to 5.99%.

Regarding `COc1ccc(Cc2c(Cl)nc3nc(N)nc(N)c3c2C)cc1`, the inhibition was determined as 7.37%.

On to `CC1=C(C(=O)OC(C)C)C(c2ccccc2Cl)C2=C(CC(c3ccccc3)CC2=O)N1` (stereo not given), for which the inhibition is 7.11%.

Regarding `COc1cccc(-c2cnc(N)c(-c3nc4ccc(C(F)(F)F)cc4[nH]3)c2)c1`, the inhibition came out at 4.93%.

As to `Clc1ccc2nnc(-c3c(Cl)cccc3Cl)n2n1`, the inhibition came to 6.63%.

On to `O=[N+]([O-])c1ccc(-c2ccc(C=NNc3nc(Nc4ccccc4)nc(Nc4ccccc4)n3)o2)cc1`, for which the inhibition turned out to be 0.91%.

As for `Cc1cccc2nc(-c3ccc(-c4cccc(NC(=O)NCc5cccc(F)c5)c4)cc3)[nH]c12`, the inhibition was -0.32%.

Consider `COc1cccc(-c2cc(-c3ccc(NC(=O)c4ccccc4)cc3)c3c(N)ncnc3n2)c1`, for which the inhibition was -0.77%.

As to `Cc1ccc(S(=O)(=O)NC2CCN(c3ccnc4cc(Cl)ccc34)C2)cc1` (stereo not given), the inhibition turned out to be 3.79%.

As for `Oc1cc(Nc2ccnc3cc(-c4ccc(CN5CCCCC5)o4)ccc23)c(Cl)cc1F`, the inhibition was found to be 3.23%.

Take `Cc1ccc(-c2nc(N3CCN(C(=O)c4ccco4)CC3)c3ccc(Cl)cc3n2)cc1`: the inhibition amounted to 1.17%.

Regarding `O=C1NC(=O)C(c2ccc(Cl)cc2)=C1Nc1cccc(S(=O)(=O)C(F)(F)F)c1`, the inhibition came out at 1.37%.

In the case of `COc1ccccc1C1CCN(C2CCC(NC(=O)/C=C/c3ccc(F)c(F)c3)CC2)CC1` (stereo not given), the inhibition was -3.94%.

In the case of `Cc1ccc(NC(=O)NC2CCN(c3ccnc4cc(Cl)ccc34)C2)cc1` (stereo not given), the inhibition is 0.94%.

`CCN(CC)S(=O)(=O)c1ccc(C=CC(=O)Nc2cc(Cl)ccc2N2CCOCC2)cc1`: the inhibition is 6.36%.

In the case of `CC1(C)N=C(N)N=C(N)N1c1ccccc1`, the inhibition was determined as 3.26%.

On to `COc1cccc2cc(C(=O)N[C@@H](CC(C)C)C(=O)N[C@H](C=NN3CCOC3=O)Cc3ccccc3)oc12`, for which the inhibition was -0.71%.

On to `Oc1cccc2c1CC(NCc1ccccc1)CC2` (stereo not given), for which the inhibition was found to be 1.86%.

With `COc1cc(Cc2cnc(N)nc2N)cc(OCC(C)(C)C(=O)O)c1OC`, the inhibition was -1.6%.

For the compound `COc1ccccc1NC(=O)Nc1ccc(-c2cccc(-c3nc4ccccc4[nH]3)c2)cc1`, the inhibition amounted to 3%.

For `OCC(c1ccccc1)n1c(COc2ccc(Cl)cc2)nc2c(OCCCN3CCCCC3)cccc21` (stereo not given), the inhibition worked out at 12.9%.

The next experiment addresses Hexose transporter 1 (Plasmodium falciparum) (UniProt O97467). Put plainly: ST_JUDE_LEISH: Cytotoxicity at 2uM final concentration against transgenic Leishmania Mexicana promastigotes LmPfHT that are glucose transport deficient and complemented with the Plasmodium falciparum hexose transporter. Activity is measured by DNA content using SYBR green in vitro. Type of experiment: functional.
In the case of `COc1ccc(C(=O)N2CCC3(CC2)C(=O)N(CC(=O)NCC2CCCCC2)CN3c2ccccc2)cc1`, the inhibition was 4.58%.

Consider `O=C(NCc1cccs1)[C@H](Cc1ccccc1)Nc1ccnc(NCCc2ccccc2)n1`, for which the inhibition was -1.06%.

As for `CN1CCC(N2CCN(C(=O)c3cccc(-c4cccc(-c5nc6ccccc6[nH]5)c4)c3)CC2)CC1`, the inhibition turned out to be 2.54%.

Consider `CCN(CCCN1CCCCC1)c1cc(C)nc(Nc2cc(Br)ccc2C)n1`, for which the inhibition was -0.61%.

Take `CCN1CCN(Cc2ccc(-c3ccc(NS(=O)(=O)c4cccc5cccnc45)cc3)cc2)CC1`: the inhibition amounted to 14%.

`COc1ccc(NC(=O)c2ccc(-c3nc(-c4cccc(C(F)(F)F)c4)cs3)cc2)cc1N1CCN(C)CC1`: the inhibition was determined as 1.59%.

As for `O=C1OC(c2ccccc2)(c2ccccn2)CN1C1CCN(Cc2cccn2-c2ccc(Cl)cc2)CC1` (stereo not given), the inhibition came to 1.43%.

In the case of `CC(=O)N1CCC(C(=O)Nc2ccc(-c3cccc(-c4nc5cccc(C)c5[nH]4)c3)cc2)CC1`, the inhibition was 0.21%.

In the case of `O=C(C=Cc1ccc(Cl)c(Cl)c1)NCCCCCN1CCC(CCCNS(=O)(=O)c2ccc(Br)cc2)CC1`, the inhibition is -0.68%.

With `CCOC(=O)/C(=N\OC(C(=O)OC(C)(C)C)c1ccccc1)c1csc(NC(c2ccccc2)(c2ccccc2)c2ccccc2)n1` (stereo not given), the inhibition came to 1.43%.

For the compound `CCCN(Cc1nnc(-c2cccs2)o1)C(=O)CSc1nnnn1-c1ccc(C)c(C)c1`, the inhibition was determined as 11.8%.

As for `Cc1onc(-c2ccccc2)c1-c1nc(NCCC(c2ccccc2)c2ccccc2)no1`, the inhibition is 9.89%.

`COc1cccc2cc(C(=O)N[C@@H](CC(C)C)C(=O)N[C@H](/C=N/NC(=O)OC(C)(C)C)CC(=O)OC(C)(C)C)oc12`: the inhibition stood at 6.98%.

For the compound `CN(C)CCN(C)Cc1ccc(-c2ccc3c(Nc4ccc(F)cc4Cl)ccnc3c2)o1`, the inhibition turned out to be 0.81%.

On to `CCCC(C)N(Cc1ccc(C(C)(C)C)cc1)C(=O)c1cccc(C#N)c1` (stereo not given), for which the inhibition turned out to be 0.07%.

Turning to `CC(=O)NC1=NC(C)(C)N(OCc2ccc(Cl)c(Cl)c2)C(NC(C)=O)=N1`, the inhibition is -0.25%.

For `O=C(NCCCCN1CCC(c2ccc3c(c2OCCCO)CCCC3)CC1)c1ccc(-c2ccc(C(F)(F)F)cc2)cc1`, the inhibition is 3.02%.

For `CN1CCCN(Cc2cccc(-c3ccc(NC(=O)c4cccc(C#N)c4)cc3)c2)CC1`, the inhibition came out at 12.9%.

As to `O=C(Nc1nc(-c2ccccn2)cc2ccccc12)c1cccc(Cl)c1`, the inhibition is 9.58%.

`Cc1ccc(O)cc1Nc1ccnc2cc(-c3ccccn3)ccc12`: the inhibition amounted to 4.26%.

For the compound `COc1ccc(Cc2c(Cl)nc3nc(N)nc(N)c3c2C)cc1`, the inhibition turned out to be 7.06%.

As for `CC1=C(C(=O)OC(C)C)C(c2ccccc2Cl)C2=C(CC(c3ccccc3)CC2=O)N1` (stereo not given), the inhibition is 6.69%.

As to `COc1cccc(-c2cnc(N)c(-c3nc4ccc(C(F)(F)F)cc4[nH]3)c2)c1`, the inhibition was determined as 5.1%.

As for `Clc1ccc2nnc(-c3c(Cl)cccc3Cl)n2n1`, the inhibition came out at 4.09%.

Consider `O=[N+]([O-])c1ccc(-c2ccc(C=NNc3nc(Nc4ccccc4)nc(Nc4ccccc4)n3)o2)cc1`, for which the inhibition was -0.88%.

Consider `Cc1cccc2nc(-c3ccc(-c4cccc(NC(=O)NCc5cccc(F)c5)c4)cc3)[nH]c12`, for which the inhibition is 0.88%.

Regarding `COc1cccc(-c2cc(-c3ccc(NC(=O)c4ccccc4)cc3)c3c(N)ncnc3n2)c1`, the inhibition came out at 0.31%.

In the case of `Cc1ccc(S(=O)(=O)NC2CCN(c3ccnc4cc(Cl)ccc34)C2)cc1` (stereo not given), the inhibition amounted to 3.39%.

For `Oc1cc(Nc2ccnc3cc(-c4ccc(CN5CCCCC5)o4)ccc23)c(Cl)cc1F`, the inhibition is 6.46%.

On to `Cc1ccc(-c2nc(N3CCN(C(=O)c4ccco4)CC3)c3ccc(Cl)cc3n2)cc1`, for which the inhibition came out at 2.21%.

As for `O=C1NC(=O)C(c2ccc(Cl)cc2)=C1Nc1cccc(S(=O)(=O)C(F)(F)F)c1`, the inhibition amounted to 0.65%.

Consider `COc1ccccc1C1CCN(C2CCC(NC(=O)/C=C/c3ccc(F)c(F)c3)CC2)CC1` (stereo not given), for which the inhibition was -1.53%.

As for `Cc1ccc(NC(=O)NC2CCN(c3ccnc4cc(Cl)ccc34)C2)cc1` (stereo not given), the inhibition is 4.46%.

Take `CCN(CC)S(=O)(=O)c1ccc(C=CC(=O)Nc2cc(Cl)ccc2N2CCOCC2)cc1`: the inhibition worked out at 4.63%.

Consider `CC1(C)N=C(N)N=C(N)N1c1ccccc1`, for which the inhibition is 3.47%.

On to `COc1cccc2cc(C(=O)N[C@@H](CC(C)C)C(=O)N[C@H](C=NN3CCOC3=O)Cc3ccccc3)oc12`, for which the inhibition turned out to be 0.23%.

On to `Oc1cccc2c1CC(NCc1ccccc1)CC2` (stereo not given), for which the inhibition stood at 1.22%.

In the case of `COc1cc(Cc2cnc(N)nc2N)cc(OCC(C)(C)C(=O)O)c1OC`, the inhibition was -1.08%.

In the case of `COc1ccccc1NC(=O)Nc1ccc(-c2cccc(-c3nc4ccccc4[nH]3)c2)cc1`, the inhibition stood at 2%.

With `OCC(c1ccccc1)n1c(COc2ccc(Cl)cc2)nc2c(OCCCN3CCCCC3)cccc21` (stereo not given), the inhibition is 9.11%.
